24 molecules from PubChem BioAssay (Tox21) can be followed below.

Where “and” joins values, the source holds several entries; their conditions need not be identical. Equal entries are not always repeated. Inconclusive results are not listed. Values without a mark were called inactive. Calls of active or inactive are those of the source. Unless noted, calls follow the shape of the dose curve; as a rule, active = well fitted curve in the direction sought with a large enough effect in the repeat runs; inconclusive = weak or mixed curves; inactive = no such curve, though single readings can be large; an effect the other way counts as inactive or inconclusive.

Test [1] in a line: qHTS assay to identify aromatase inhibitors - cell viability counter screen (AID 743084).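 Also: cells stimulated with testosterone during compound exposure; nearly all actives have a fitted effect of over 55% in size.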
For test [2], the target named is Aryl hydrocarbon receptor (Homo sapiens) (UniProt P35869). Briefly: qHTS assay to identify small molecule that activate the aryl hydrocarbon receptor (AhR) signaling pathway (AID 743085). Also: nearly all actives have a fitted effect of over 15% in size. Also: potency is read from the fitted curve at half-maximal effect.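 As to activation: HG2L7.5c1 human HepG2 liver cells with stably integrated DRE-driven firefly reporter; series mostly up to about 70 µM.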 The procedure, abridged:
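Luminescence (ONE-Glo) from a dioxin-responsive-element luciferase reporter in HG2L7.5c1 HepG2 cells after 24 hr compound exposure at 37C; viability measured by CellTiter-Fluor fluorescence beforehand.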
On the technique in general: In qHTS, concentration-response curves come from the screen itself.

Test [3] is described as follows: qHTS assay to identify small molecule that activate the aryl hydrocarbon receptor (AhR) signaling pathway - cell viability counter screen (AID 743086).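 Also: HepG2 liver cells carrying the AhR DRE luciferase reporter; series mostly up to about 70 µM; nearly all actives have a fitted effect of over 45% in size.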 The gist of the method:
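HepG2-AhR-luc (HG2L7.5c1) cells, 4000/well, were preincubated 5 h at 37C, exposed to compound in qHTS format for 24 hr at 37C, then given CellTiter-Fluor for 30 min; viability was read as fluorescence in the reporter wells.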

Test [4] addresses Peroxisome proliferator-activated receptor gamma (Homo sapiens) (UniProt P37231). Briefly: qHTS assay to identify small molecule agonists of the peroxisome proliferator-activated receptor gamma (PPARg) signaling pathway (AID 743094; active = well fitted activation curve with a large enough effect in the signal ratio in the repeat runs, not every such curve was filed as active; the % refers to the signal ratio). The gist of the method:
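Agonism was assessed in a beta-lactamase reporter system, HEK293H cells with a stably integrated UAS-bla construct under PPARg control; the 17 h treatment at 37C preceded a 1 h room-temperature FRET substrate read.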

Test [5] shares this target. Briefly: qHTS assay to identify small molecule antagonists of the peroxisome proliferator-activated receptor gamma (PPARg) signaling pathway (AID 743191; calls by dose curve; also: series mostly up to about 63 µM; nearly all actives have a fitted effect of over 30% in size). The procedure, abridged:
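GeneBLAzer PPARg UAS-bla HEK293H cells carrying a UAS-driven beta-lactamase reporter were plated at 3000 cells/well, preincubated 5 h at 37C, then given compound for 17 h at 37C; LiveBLAzer B/G FRET substrate was read after 1 h at room temperature.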

Test [6] in a line: qHTS assay to identify small molecule antagonists of the peroxisome proliferator-activated receptor gamma (PPARg) signaling pathway - cell viability counter screen (AID 743194). Also: nearly all actives have a fitted effect of over 55% in size. The gist of the method:
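PPARg-UAS-bla HEK293H cells were plated, rested 5 h at 37 C, then treated with compounds plus rosiglitazone (50 nM final) for 17 h at 37 C; viability was then read by CellTiter-Glo luminescence after 30 min at room temperature.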

A short description of test [7]: qHTS assay for small molecule agonists of the antioxidant response element (ARE) signaling pathway (AID 743202; active = well fitted activation curve with a large enough effect in the signal ratio in the repeat runs, not every such curve was filed as active; the % refers to the signal ratio; also: potency is read from the fitted curve at half-maximal effect). The procedure, abridged: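 Steps: seed ARE-bla HepG2 cells (2,000/well); incubate 5 h at 37 C; add compounds by pin tool; incubate 16 h at 37 C; add FRET substrate; read fluorescence after 2 h at RT.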
A short description of test [8]: qHTS assay for small molecule agonists of the antioxidant response element (ARE) signaling pathway - cell viability counter screen (AID 743203; calls by dose curve; also: nearly all actives have a fitted effect of over 55% in size). The procedure, abridged:
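ATP content via CellTiter-Glo luminescence served as the viability measure. Cells: ARE-bla HepG2, 2,000 per well. Exposure: 16 hrs, 37C/5% CO2.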

Test [9] in a line: qHTS assay for small molecule activators of the heat shock response signaling pathway - cell viability counter screen (AID 743209). Also: nearly all actives have a fitted effect of over 50% in size. The gist of the method: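 Compounds dissolved in DMSO were added to overnight-plated HSE-bla HeLa cells and left 5 h at 37 C. Cell viability was quantified by luminescence using CellTiter-Glo.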
A short description of test [10]: qHTS assay for small molecule activators of the heat shock response signaling pathway (AID 743210; active = well fitted activation curve with a large enough effect in the signal ratio in the repeat runs, with a control signal flat, not every such curve was filed as active; the % refers to the signal ratio;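 also: HeLa cells with beta-lactamase reporter driven by heat shock elements; series mostly up to about 63 µM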). The procedure, abridged:
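Activation of heat shock element-controlled beta-lactamase expression is measured in HeLa cells by LiveBLAzer FRET fluorescence, with compound exposure lasting 5 h at 37 C and substrate loading 2.5 h at room temperature.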
% is scaled to controls: 0 for no effect and ±100 for the full control effect.

Chain of Aryl hydrocarbon receptor (Homo sapiens) (P35869 whole entry, looked up): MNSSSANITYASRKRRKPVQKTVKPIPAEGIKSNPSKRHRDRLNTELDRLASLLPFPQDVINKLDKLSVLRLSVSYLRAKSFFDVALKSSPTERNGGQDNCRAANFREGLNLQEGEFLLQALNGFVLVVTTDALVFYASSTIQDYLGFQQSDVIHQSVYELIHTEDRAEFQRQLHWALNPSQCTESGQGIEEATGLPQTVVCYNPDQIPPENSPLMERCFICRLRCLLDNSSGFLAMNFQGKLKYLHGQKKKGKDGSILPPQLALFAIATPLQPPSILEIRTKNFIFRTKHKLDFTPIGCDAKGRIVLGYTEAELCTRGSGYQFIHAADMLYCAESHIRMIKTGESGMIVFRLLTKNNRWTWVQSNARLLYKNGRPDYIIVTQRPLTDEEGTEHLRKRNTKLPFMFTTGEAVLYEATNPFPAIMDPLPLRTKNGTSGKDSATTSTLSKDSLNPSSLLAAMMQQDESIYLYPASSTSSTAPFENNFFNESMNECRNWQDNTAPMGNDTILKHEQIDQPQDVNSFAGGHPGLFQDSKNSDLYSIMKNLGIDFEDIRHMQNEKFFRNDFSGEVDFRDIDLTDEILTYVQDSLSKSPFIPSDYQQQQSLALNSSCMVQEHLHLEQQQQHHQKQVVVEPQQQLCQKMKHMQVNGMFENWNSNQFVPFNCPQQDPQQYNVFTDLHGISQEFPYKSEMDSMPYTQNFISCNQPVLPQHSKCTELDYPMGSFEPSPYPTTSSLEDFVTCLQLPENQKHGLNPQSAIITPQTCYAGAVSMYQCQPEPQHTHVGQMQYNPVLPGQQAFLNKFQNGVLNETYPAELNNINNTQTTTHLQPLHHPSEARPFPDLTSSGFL
Chain of Peroxisome proliferator-activated receptor gamma (Homo sapiens) (P37231 whole entry, looked up): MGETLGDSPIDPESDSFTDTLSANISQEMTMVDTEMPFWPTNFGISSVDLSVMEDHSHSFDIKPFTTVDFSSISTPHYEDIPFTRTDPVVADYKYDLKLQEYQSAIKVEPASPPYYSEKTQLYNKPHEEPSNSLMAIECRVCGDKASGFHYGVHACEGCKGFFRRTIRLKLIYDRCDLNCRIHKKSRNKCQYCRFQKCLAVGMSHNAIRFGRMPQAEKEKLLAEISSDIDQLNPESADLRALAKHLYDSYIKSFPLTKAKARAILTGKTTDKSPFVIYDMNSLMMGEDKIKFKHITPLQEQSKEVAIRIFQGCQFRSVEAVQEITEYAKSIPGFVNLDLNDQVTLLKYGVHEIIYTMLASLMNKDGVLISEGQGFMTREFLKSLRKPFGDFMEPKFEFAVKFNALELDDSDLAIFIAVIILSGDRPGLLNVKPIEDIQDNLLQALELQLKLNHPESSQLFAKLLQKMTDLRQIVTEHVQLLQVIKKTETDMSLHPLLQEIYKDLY

Take `CCC(C(=O)OCCN(CC)CC)c1ccccc1` (stereo unspecified): the Potency entry in test [1], in [2], in test [3], in test [4], in test [5] and in test [6] was “inactive” in each case. Also, the Potency result in test [7] and in [8] was “inactive” each time.

Turning to `Cc1cnc(C)c(C)n1`, the Potency entry in test [1], in test [2], in test [3], in test [4], in test [5] and in test [6] was “inactive” each time. In addition, the Potency result in [7], in test [8], in [9] and in [10] was “inactive” each time.

For `Cc1nc2ccccn2c(=O)c1CCN1CCC(C(=O)c2ccc(F)cc2)CC1`, the Potency entry in [1], in [2], in test [3], in test [4], in test [5] and in [6] was “inactive” in each case. Moreover, the Potency result in test [8] and in test [10] was “inactive” in each case.

Regarding `NC(=O)Nc1ccc(Cl)cc1`, the Potency result in test [1], in test [2], in test [3], in test [4], in [5] and in test [7] was “inactive” in each case. Besides, the Potency result in test [8], in [9] and in [10] was “inactive” in each case.

On to `Cc1ccc(S)cc1`, for which the Potency result in test [1], in test [2], in [3], in test [4], in test [5] and in test [6] was “inactive” in each case. In addition, the Potency entry in test [7] and in test [9] was “inactive” in each case.

With `O=C(O)c1ccc(CO)o1`, the Potency entry in test [1], in test [2], in test [3], in test [4], in test [5] and in test [6] was “inactive” in each case. Besides, the Potency entry in test [7], in test [8] and in test [10] was “inactive” each time.

Consider `O=C(O)c1snc(Cl)c1Cl`, for which the Potency result in test [1], in test [3], in test [4], in [5], in test [7] and in [8] was “inactive” in each case. The Potency result in test [9] was “inactive”. In addition, in [2], the Potency was 61.1 µM (active).

With `CC(C)CCCC(=O)O`, the Potency entry in [1], in [2], in test [3], in test [4], in [5] and in test [6] was “inactive” each time. In addition, the Potency result in test [8] and in test [10] was “inactive” throughout.

Regarding `CC(=O)Nc1ccccc1C`, the Potency result in [1], in test [2], in test [3], in test [4], in test [5] and in test [6] was “inactive” throughout. For the same molecule, the Potency entry in test [7], in [8] and in test [9] was “inactive” in each case.

As to `C=CC(=C)CCCC(C)(C)OC(C)=O`, the Potency result in test [1], in [2], in test [3], in [4], in test [5] and in test [6] was “inactive” throughout. The Potency result in [7] and in test [8] was “inactive” throughout.

As for `C=CCCCCCCCCCCCCCCCC`, the activity change, negative = cytotoxicity in test [1] is 17.8% [at 8.47 µM]; in [6] it was 1.33% [at 5.95 µM]; in test [9] it was 11.1% [at 5.95 µM]. The activation in test [2] is -0.177% [at 8.47 µM]; in test [4], -3.71% [at 7.08 µM]. Further, the viability change, negative = cytotoxic in [3] was -2.48% [at 8.47 µM]; in test [8], -4.17% [at 8.36 µM]. The ratio activity, negative = inhibition in test [5] was 1.33% [at 5.95 µM].

For the molecule `Cc1oncc1C(=O)Nc1ccc(C(F)(F)F)cc1`, the Potency entry in test [1], in test [3], in test [4], in test [5], in test [6] and in test [9] was “inactive” each time. Further, in test [10], the Potency result was “inactive”. Also, the Potency in [2] is 1.14 µM (active) and 21.7 µM (active); in [7], 30.6 µM (active).

For `CCC1(C)CC(=O)NC1=O` (stereo unspecified), the Potency result in test [1], in [2], in [3], in test [4], in test [5] and in test [6] was “inactive” in each case. Moreover, the Potency entry in test [7], in [8] and in [10] was “inactive” in each case.

As to `OCCSc1ccccc1`, the Potency entry in test [1], in [2], in test [3], in test [4], in test [5] and in test [6] was “inactive” in each case. In addition, the Potency result in [7], in test [8] and in test [10] was “inactive” throughout.

For `COCC(O)CO` (stereo unspecified), the Potency entry in [1], in [2], in test [3], in test [4], in test [5] and in test [6] was “inactive” each time. For the same molecule, the Potency result in test [7], in [8], in test [9] and in test [10] was “inactive” each time.

For `CC(C)CCCCCCOC(=O)CCCCC(=O)OCCCCCCC(C)C`, the Potency entry in [1], in test [2], in test [3], in test [4], in test [5] and in test [6] was “inactive” in each case. Also, the Potency entry in [8], in test [9] and in test [10] was “inactive” each time.

`O=C(O)c1cccc(O)c1`: the Potency entry in [1], in test [2], in test [3], in test [4], in [5] and in test [6] was “inactive” throughout. Besides, the Potency entry in test [7], in [8], in test [9] and in [10] was “inactive” in each case.

For `CC(=O)Nc1ccc(N)cc1`, the Potency result in test [1], in test [2], in [3], in test [4], in [5] and in test [6] was “inactive” each time. The Potency result in [7] and in test [9] was “inactive” each time.

Turning to `C=CC(=O)NCOCC(C)C`, the Potency result in test [1], in test [2], in test [3], in test [4], in test [5] and in [6] was “inactive” each time. In addition, the Potency result in test [8] and in [9] was “inactive” in each case.

For `CCOC(=N)CC(=O)OCC`, the Potency result in test [1], in [2], in [3], in test [4], in [5] and in [6] was “inactive” each time. For the same molecule, the Potency result in test [7] and in test [10] was “inactive” each time.

On to `Nc1ccc(S(=O)(=O)O)cc1`, for which the Potency entry in test [1], in [2], in test [3], in test [4], in test [5] and in [7] was “inactive” in each case. Further, the Potency entry in [8], in test [9] and in test [10] was “inactive” throughout.

On to `CCCCCCCCCCCC[N+](C)(C)CC(=O)[O-]`, for which the Potency result in [1], in [2], in [3], in [4], in test [5] and in test [6] was “inactive” in each case. The Potency result in test [9] was “inactive”.

For the molecule `O=C(NCCCN1CCOCC1)c1ccc(Cl)cc1`, the Potency result in test [1], in test [2], in [3], in test [4], in test [5] and in [6] was “inactive” each time. Moreover, the Potency entry in test [7], in [8], in test [9] and in test [10] was “inactive” each time.

Take `O=S(=O)(c1ccccc1)c1ccc(Cl)cc1`: the Potency result in test [1], in [2], in test [3], in [4], in [5] and in test [9] was “inactive” throughout. In addition, the Potency result in [10] was “inactive”.
